Records with an inconclusive call do not appear. Active and inactive are the calls of the source. The call rests on the fitted dose curve; in most records, active means well fitted activation curve with a large enough effect; inconclusive means small, poorly fitted or top-dose-only effect; inactive means flat fitted curve, though single readings scatter.

The assay can be described thus: Cellular Toxicity (caspase-3) H-4-II-E (AID 663).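 Further: cells exposed to compound for 16 hr before readout.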 As to conditions: H-4-II-E rat hepatoma, scaled: DMSO 0%, 100 µM tamoxifen 100%; series mostly up to 92.2 µM. The text has this: NIH Chemical Genomics Center [NCGC]
NIH Molecular Libraries Screening Centers Network [MLSCN]
National Institutes of Environmental Health Sciences [NIEHS]
National Toxicology Program [NTP]
We have developed a 1536-well cell-based assay for quantitative high throughput screening (qHTS) against a number of cell lines to determine in vitro caspase 3/7 of small molecules. This particular assay uses the H-4-II-E cell line which is derived from rat hepatoma.
NCGC Assay Protocol Summary:
The Caspase-Glo 3/7 assay (Promega) is a homogeneous method to measure caspase-3 and caspase-7 activities in cultured cells. The quantitation of caspase 3/7 activity is based on the cleavage of a peptide-aminoluciferin substrate. After caspase cleaves the substrate the free aminoluciferin is liberated and serves as the substrate of luciferase, which generates the light. The luminescent signal is proportional to amount of caspase 3/7 activity present.
Using the Caspase-Glo 3/7 assay, the amount of caspase 3/7 activity was measured in the H-4-II-E cell line with complete culture medium following compound treatment for 16 hours. The assay was performed in opaque white 1536-well plates. In the screen, tamoxifen and doxorubicin were used as positive controls. Library compounds were measured for their ability to cause the activation of caspase 3/7 in the cell line, as reflected by an increase in luminescence signal, in a concentration-dependent manner. Data were normalized to the controls for basal activity (DMSO only) and 100% stimulation (100 uM tamoxifen). AC50 values were determined from concentration-response data modeled with the standard Hill equation.
qHTS protocol for caspase 3/7 assay in H-4-II-E cells
[Step] [Parameter] [Value] [Description]
1. Reagent; 5 uL; 1500 H-4-II-E cells/well
2. Time; 5 hr; 37 °C incubation
4. Controls; 23 nL; Tamoxifen 0.23 uM to 100 uM & Doxorubicin 7.0 pM to 100 uM
5. Time; 16 hr; 37 °C incubation
6. Reagent; 5 uL; Caspase-Glo 3/7 reagent
7. Time; 20 min; Room Temperature
8. Detection; Luminescence; Viewlux plate reader
Keywords: caspase 3/7, apoptosis, H-4-II-E cell line, luminescence, NTPHTS, NTPHTS_NCGC, NIEHS, EPA, DSSTox, MLSMR, MLSCN, NIH Roadmap, qHTS, NCGC
Take `C1CCC2CCCCC2C1` (stereo not given): the compound was called inactive.
Next, `CCCCCCCC(=O)Cl`: “inactive”; `COC(=O)NC(=S)Nc1ccccc1NC(=S)NC(=O)OC`: “inactive”.
`C/C=C/c1ccc2c(c1)OCO2`: the compound was called inactive.
Next, `Clc1nc(Cl)nc(Cl)n1`: “inactive”; `CC(Cl)Cl`: “inactive”.
As for `O=C(Cl)/C=C/C(=O)Cl`, the entry is “inactive”; as for `COP(=S)(OC)Oc1ccc([N+](=O)[O-])cc1`, “inactive”.
As for `ClC(Cl)=C(c1ccc(Cl)cc1)c1ccc(Cl)cc1`, the entry is “inactive”.
Regarding `Brc1ccccc1`, the result was inactive.
Next, `ClC1=C(Cl)C2(Cl)C3C4CC(C5OC45)C3C1(Cl)C2(Cl)Cl` (stereo not given): “inactive”.
In the case of `COc1ccc(C=O)cc1OC`, the outcome was inactive.
As for `Cc1cccc(C#N)c1`, the entry is “inactive”.
Next, `c1ccc(N=Nc2ccccc2)cc1`: “inactive”; `O=C1C(Cl)=C(Cl)C(=O)C(Cl)=C1Cl`: “inactive”; `c1nc[nH]n1`: “inactive”.
Turning to `CCOc1ccc(N)cc1`, the outcome was inactive.
As for `Cc1ccc([N+](=O)[O-])cc1C`, the entry is “inactive”; as for `Nc1ccccc1Cl`, “inactive”.
As for `Nc1ccc(Br)cc1`, the entry is “inactive”; as for `CCOP(=S)(OCC)Oc1ccc([N+](=O)[O-])cc1`, “inactive”.
Next, `ClCBr`: “inactive”.
On to `Clc1ccc2ccccc2c1`, for which the result was inactive.
Next, `COC1=CC(=O)OC(CCc2ccccc2)C1` (stereo not given): “inactive”.
Next, `ClC1=C(Cl)C2(Cl)C3C4C=CC(C4)C3C1(Cl)C2(Cl)Cl` (stereo not given): “inactive”; `ClC(Cl)=C(Cl)Cl`: “inactive”; `O=C(O)COc1ccc(Cl)cc1Cl`: “inactive”.
As for `C=CC(=O)OCC`, the entry is “inactive”; as for `NC(=S)Nc1ccccc1`, “inactive”; as for `S=C=Nc1cccc2ccccc12`, “inactive”.
For `C=CCc1ccc(OC)cc1`, the outcome was inactive.
As for `Brc1ccc(Oc2cc(Br)c(Br)cc2Br)c(Br)c1`, the entry is “inactive”; as for `Oc1ccc(Cl)cc1Cl`, “inactive”.
For the compound `c1ccc(-c2ccccc2)cc1`, the compound was called inactive.
As for `O=NN(c1ccccc1)c1ccccc1`, the entry is “inactive”; as for `CCCCOCCOP(=O)(OCCOCCCC)OCCOCCCC`, “inactive”; as for `C=CCOC(C)=O`, “inactive”.
As for `C=CC1CC=CCC1` (stereo not given), the entry is “inactive”.
As for `CCCCCCCCCc1ccc(O)cc1`, the entry is “inactive”.
Regarding `Nc1c(Cl)c(Cl)nc(C(=O)O)c1Cl`, the result was inactive.

Values taken from PubChem BioAssay (NCATS).
